Assay in all cases: NCI-60 one-dose screen, 48 h (100 = growth as untreated, 0 = no growth, -100 = all killed)
Experiment [1] has as its system DU-145 prostate. As to conditions: 10 µM unless noted.
For experiment [2], the system named is K-562 leukemia. As to conditions: 10 µM unless noted.
Experiment [3] concerns MALME-3M melanoma. The conditions noted are these: 10 µM unless noted.
Experiment [4] relates to RXF 393 renal. The conditions noted are these: 10 µM unless noted.
Experiment [5] relates to SF-268 CNS. The conditions noted are these: 10 µM unless noted.
Experiment [6] relates to SF-295 CNS. As to conditions: 10 µM unless noted.
Experiment [7] concerns SF-539 CNS. The conditions noted are these: 10 µM unless noted.
Experiment [8] relates to UACC-257 melanoma. As to conditions: 10 µM unless noted.
Experiment [9] relates to M14 melanoma. As to conditions: 10 µM unless noted.
Experiment [10] has as its system HCT-15 colon. The conditions noted are these: 10 µM unless noted.
The subject of experiment [11] is HT29 colon. As to conditions: 10 µM unless noted.
The test system of experiment [12] is SNB-75 CNS. The conditions noted are these: 10 µM unless noted.
In experiment [13] the test system is SNB-19 CNS. The conditions noted are these: 10 µM unless noted.
Experiment [14] deals with U251 CNS. As to conditions: 10 µM unless noted.
Experiment [15] has as its system PC-3 prostate. As to conditions: 10 µM unless noted.
Experiment [16] concerns SK-MEL-5 melanoma. The conditions noted are these: 10 µM unless noted.
In experiment [17] the test system is UACC-62 melanoma. The conditions noted are these: 10 µM unless noted.
The test system of experiment [18] is SK-MEL-28 melanoma. As to conditions: 10 µM unless noted.
Experiment [19] deals with MDA-MB-231 breast. The conditions noted are these: 10 µM unless noted.
Experiment [20] concerns LOX IMVI melanoma. As to conditions: 10 µM.

Each structure is given as a SMILES string. This is part of a sample that, as a whole, favours compounds with a hit. Of some 83,000 tested, about 20% had one in any assay.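 Each cell line was grown in a 96-well plate and treated with one concentration of compound for 48 hours. Values below 10 were considered active.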 Values without a mark were called inactive. The source made the active and inactive calls.

As for `N#Cc1c(-c2cccc(Cl)c2Cl)cc(-c2ccc3ccccc3c2)[nH]c1=O`, the growth in experiment [1] is 75.8%; in experiment [2], 91.2%; in [3], 66%; in experiment [4] it was 60.9%; in experiment [5], 71.8%; in experiment [6], 31.8%. For the same compound, the growth in experiment [7] is 79.7%; in experiment [8], 94.2%; in experiment [9] it was 32.5%; in experiment [10], 69.6%; in experiment [11], 121%; in [12] it was -12.7% (active). Moreover, the growth in experiment [13] is 39.2%; in [14], 6.58% (active); in experiment [15] it was 44.4%; in experiment [16], 85.7%; in experiment [17], 76.2%; in experiment [18], 92.8%.
For `N#Cc1c(-c2ccccc2Cl)cc(-c2c[nH]c3ccccc23)[nH]c1=O`, the growth in experiment [1] is 66%; in experiment [2] it was 20%; in [3], 57.2%; in experiment [4], 48.7%; in experiment [5], 80%; in experiment [6], 75.8%. For the same compound, the growth in experiment [7] is 52.2%; in [8], 82.3%; in experiment [9] it was 64.1%; in experiment [10] it was 48.7%; in experiment [11], 107%; in experiment [12], 25.7%. Besides, the growth in experiment [13] was 69.5%; in experiment [14] it was 67%; in experiment [15], 72.8%; in experiment [16], 63.8%; in experiment [17], 50.3%; in [18] it was 65.3%.
`N#Cc1c(-c2cccc(Cl)c2Cl)cc(-c2c[nH]c3ccccc23)[nH]c1=O`: the growth in experiment [1] was 68.1%; in experiment [2] it was 30.1%; in [3] it was 54.4%; in experiment [4], 36.8%; in [5] it was 89.7%; in experiment [6], 51.7%. The growth in [7] was 68.1%; in experiment [8], 101%; in [9] it was 34.7%; in experiment [10], 49.7%; in experiment [11], 110%; in experiment [12] it was 79.6%. For the same compound, the growth in experiment [13] is 77.2%; in experiment [14], 68.9%; in experiment [15], 26.5%; in experiment [16], 51.6%; in experiment [17], 47.7%; in experiment [18], 83.5%.
Turning to `N#Cc1c(-c2ccccc2Cl)cc(-c2ccc3ccccc3c2)[nH]c1=O`, the growth in experiment [1] was 49%; in experiment [2], 62%; in [3] it was 12.9%; in experiment [4] it was -6.69% (active); in experiment [5], 22.5%; in experiment [6] it was 1.62% (active). Also, the growth in experiment [7] is 16.5%; in [8] it was 70.3%; in experiment [9], 25.1%; in experiment [10], 63.2%; in experiment [11], 108%; in [12], -37.1% (active). In addition, the growth in experiment [13] was 17%; in [14] it was -2.47% (active); in experiment [15], 60.6%; in [16] it was 79.4%; in experiment [17] it was 52.7%; in [18], 67.9%.
Turning to `CSc1ccc(NC(=O)c2ccc3nn(/C(C#N)=C/c4ccccn4)nc3c2)cc1`, the growth in experiment [1] is -100% (active); in [2] it was -13.4% (active); in experiment [3], -89.4% (active); in [4], -94.9% (active); in experiment [5], -40% (active); in experiment [6], -95.7% (active). Besides, the growth was -95% (active) in experiment [7]; -89.3% (active) in experiment [8]; -86% (active) in [9]; -72.1% (active) in [10]; 35.1% in experiment [12]; -75.7% (active) in [13]. The growth in [14] was -79.9% (active); in experiment [15], -73.7% (active); in [16], -92.8% (active); in [17], -96.3% (active); in [18], -98.4% (active).
Turning to `C=C1CC[C@@H]2[C@]3(C)COC(c4cn(-c5ccccc5)nc4-c4cccc([N+](=O)[O-])c4)O[C@@H]3CC[C@@]2(C)[C@@H]1C/C=C1/C(=O)OC[C@H]1O` (some centres undefined), the growth in experiment [1] is 44.3%; in experiment [2], -12.7% (active); in experiment [3] it was -67.6% (active); in [4] it was -84.2% (active); in [5] it was 46%; in [6] it was -46.5% (active). Also, the growth in [7] is -96.4% (active); in experiment [8], -68% (active); in experiment [9], -51.2% (active); in experiment [10], -74.2% (active); in [11], -59.7% (active); in experiment [12], 109%. Moreover, the growth in experiment [13] was 23.5%; in [14], -73.9% (active); in experiment [15] it was 16.5%; in [16], -99.6% (active); in experiment [17] it was -71.7% (active); in experiment [18], -47.9% (active).
Turning to `CC1=C(C(=O)OC(C)C)C(c2cccc(O)c2)NC(=S)N1` (centres undefined), the growth in experiment [1] is 104%; in [2], 83.2%; in experiment [3], 92.7%; in [4] it was 110%; in experiment [5], 109%; in experiment [6] it was 96.8%. Further, the growth in experiment [7] was 94.7%; in experiment [8], 92.8%; in experiment [9] it was 109%; in experiment [10], 106%; in experiment [11], 102%; in experiment [13], 96.8%. The growth in [14] is 103%; in experiment [15], 107%; in experiment [16], 98.8%; in experiment [17] it was 91.3%; in [18] it was 103%.
Consider `C=C1CC[C@@H]2[C@]3(C)COC(c4cn[nH]c4-c4ccc(OC)cc4)O[C@@H]3CC[C@@]2(C)[C@@H]1C/C=C1/C(=O)OCC1O` (some centres undefined), for which the growth was -27.2% (active) in experiment [1]; -31.2% (active) in experiment [2]; -62.1% (active) in [3]; -58.5% (active) in [4]; 3.8% (active) in experiment [5]; -41.9% (active) in experiment [6]. In addition, the growth in experiment [7] is -87.2% (active); in experiment [8], -24.6% (active); in experiment [9] it was -50.9% (active); in [10] it was -35.3% (active); in experiment [12], -16.5% (active); in experiment [13], 18.5%. Besides, the growth in experiment [14] is -76% (active); in [15], 39.3%; in [16], -94.3% (active); in experiment [17], -75.2% (active); in experiment [18], -52.2% (active).
For the compound `Cc1cnc(C(=O)NNc2nc3cc(F)ccc3n3c(C(=O)N4CC5CC(C4)N5)ccc23)cn1`, the growth in [1] is 48.8%; in experiment [3] it was 43%; in [19], 43.7%; in [4] it was 60.4%; in experiment [5], 33.9%; in experiment [6], 11%. Further, the growth in experiment [7] was 8.21% (active); in [8], 25.5%; in experiment [9] it was -22.8% (active); in [10], 32.4%; in experiment [11], 41.5%; in [12], 71.6%. Also, the growth in experiment [13] is 35.2%; in experiment [14], 22.9%; in [15], 47.2%; in experiment [17] it was 2.81% (active); in [20], 16%; in experiment [18] it was 30.3%.
